# How the values were obtained:
# Assay in all cases: DAPPL (digital affinity profiling via proximity ligation, sequencing); 10 mM Tris-HCl pH 7.5, 50 mM NaCl, 1 mM DTT, 4% glycerol, room temperature, 30 min; GST-TFs on glutathione beads, 16-mer random dsDNA library, 0.1% formaldehyde crosslink after washing; high values mean tight binding
# FEV = target: T1, FEV (Homo sapiens, UniProt Q99581 1-238); settings: protein: recombinant; tags: N-terminal GST; dsDNA, one strand shown
# T1 sequence: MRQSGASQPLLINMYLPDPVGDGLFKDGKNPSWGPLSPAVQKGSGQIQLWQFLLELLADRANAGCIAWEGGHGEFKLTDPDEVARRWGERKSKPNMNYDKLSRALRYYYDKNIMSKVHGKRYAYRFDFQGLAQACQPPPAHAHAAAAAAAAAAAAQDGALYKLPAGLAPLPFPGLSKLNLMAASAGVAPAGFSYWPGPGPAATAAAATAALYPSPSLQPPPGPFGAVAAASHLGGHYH
# Procedure, shortened: (§1)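 The binding signal reported is, for every hexamer, its read frequency for a factor over its read frequency for the tag-only sample. Reads came from pools of yeast-expressed, GST-fused human transcription factors on glutathione beads, barcoded with DNA and mixed with that sample, which were incubated with 200 nmole of a random double-stranded 16-mer DNA library in Tris/NaCl/DTT/glycerol buffer at room temperature for 30 min. After washing, the pools were crosslinked with 0.1% formaldehyde, proximity-ligated with BsaI/T4 ligase for 1 h at 37 °C, PCR-amplified and sequenced on an Illumina NextSeq500.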
# ETV5 = ETV5 (Homo sapiens, UniProt P41161 1-510); settings: protein: recombinant; tags: N-terminal GST; dsDNA, one strand shown
# Procedure, shortened: as §1
# HSF1 = HSF1 (Homo sapiens, UniProt Q00613 1-529); settings: protein: recombinant; tags: N-terminal GST; chain copies: 3; dsDNA, one strand shown
# Procedure, shortened: as §1
# SPIC = target: T2, SPIC (Homo sapiens, UniProt Q8N5J4 1-248); settings: protein: recombinant; tags: N-terminal GST; dsDNA, one strand shown
# T2 sequence: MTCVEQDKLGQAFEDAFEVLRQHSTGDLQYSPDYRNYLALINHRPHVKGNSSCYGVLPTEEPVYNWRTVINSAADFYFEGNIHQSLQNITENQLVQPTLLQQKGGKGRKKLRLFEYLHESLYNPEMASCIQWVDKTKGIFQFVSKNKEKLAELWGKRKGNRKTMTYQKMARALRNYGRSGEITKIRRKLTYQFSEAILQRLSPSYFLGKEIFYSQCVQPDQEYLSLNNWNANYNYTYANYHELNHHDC
# Procedure, shortened: as §1
# ELF4 = ELF4 (Homo sapiens, UniProt Q99607 1-663); settings: protein: recombinant; tags: N-terminal GST; dsDNA, one strand shown
# Procedure, shortened: as §1
# ELK4 = target: T3, ELK4 (Homo sapiens, UniProt P28324-2 1-405); settings: protein: recombinant; tags: N-terminal GST; dsDNA, one strand shown
# T3 sequence: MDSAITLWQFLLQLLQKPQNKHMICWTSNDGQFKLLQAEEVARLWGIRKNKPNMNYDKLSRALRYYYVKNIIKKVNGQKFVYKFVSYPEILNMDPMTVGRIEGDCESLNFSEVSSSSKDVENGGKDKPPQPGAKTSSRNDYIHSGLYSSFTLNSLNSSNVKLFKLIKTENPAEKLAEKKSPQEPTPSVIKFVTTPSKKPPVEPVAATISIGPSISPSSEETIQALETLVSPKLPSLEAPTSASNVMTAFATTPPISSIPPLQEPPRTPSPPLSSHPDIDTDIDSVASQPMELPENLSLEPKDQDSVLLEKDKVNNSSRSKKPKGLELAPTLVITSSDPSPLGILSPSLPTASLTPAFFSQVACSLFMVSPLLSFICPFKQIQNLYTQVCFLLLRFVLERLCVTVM
# Procedure, shortened: as §1
# ETV2 = target: T4, ETV2 (Homo sapiens, UniProt O00321 1-342); settings: protein: recombinant; tags: N-terminal GST; dsDNA, one strand shown
# T4 sequence: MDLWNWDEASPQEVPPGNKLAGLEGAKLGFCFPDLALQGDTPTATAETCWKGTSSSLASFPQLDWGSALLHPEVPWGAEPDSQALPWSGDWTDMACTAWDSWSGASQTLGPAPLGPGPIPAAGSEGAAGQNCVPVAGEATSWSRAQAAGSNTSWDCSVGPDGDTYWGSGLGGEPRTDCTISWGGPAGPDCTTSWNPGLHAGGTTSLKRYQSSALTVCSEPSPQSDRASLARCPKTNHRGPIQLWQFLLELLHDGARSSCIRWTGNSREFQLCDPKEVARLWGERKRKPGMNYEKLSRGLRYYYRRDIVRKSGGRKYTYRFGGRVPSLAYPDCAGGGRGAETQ
# Procedure, shortened: as §1
# ELF3 = target: T5, ELF3 (Homo sapiens, UniProt P78545 1-371); settings: protein: recombinant; tags: N-terminal GST; dsDNA, one strand shown
# T5 sequence: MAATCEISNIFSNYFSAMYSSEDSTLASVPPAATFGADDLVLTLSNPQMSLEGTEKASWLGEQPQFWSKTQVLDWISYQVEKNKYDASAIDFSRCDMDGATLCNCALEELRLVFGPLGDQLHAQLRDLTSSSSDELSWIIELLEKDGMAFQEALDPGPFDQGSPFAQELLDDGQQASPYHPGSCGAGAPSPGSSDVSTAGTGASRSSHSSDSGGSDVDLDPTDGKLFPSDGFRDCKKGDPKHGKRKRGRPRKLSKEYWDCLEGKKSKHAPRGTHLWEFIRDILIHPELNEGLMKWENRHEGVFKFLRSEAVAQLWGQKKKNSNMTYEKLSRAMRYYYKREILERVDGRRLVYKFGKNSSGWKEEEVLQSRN
# Procedure, shortened: as §1
# CRX = CRX (Homo sapiens, UniProt O43186 1-299); settings: protein: recombinant; tags: N-terminal GST; dsDNA, one strand shown
# Procedure, shortened: as §1
# ETV1 = ETV1 (Homo sapiens, UniProt P50549 1-477); settings: protein: recombinant; tags: N-terminal GST; dsDNA, one strand shown
# Procedure, shortened: as §1
# ERF = target: T6, ERF (Homo sapiens, UniProt P50548 1-548); settings: protein: recombinant; tags: N-terminal GST; dsDNA, one strand shown
# T6 sequence: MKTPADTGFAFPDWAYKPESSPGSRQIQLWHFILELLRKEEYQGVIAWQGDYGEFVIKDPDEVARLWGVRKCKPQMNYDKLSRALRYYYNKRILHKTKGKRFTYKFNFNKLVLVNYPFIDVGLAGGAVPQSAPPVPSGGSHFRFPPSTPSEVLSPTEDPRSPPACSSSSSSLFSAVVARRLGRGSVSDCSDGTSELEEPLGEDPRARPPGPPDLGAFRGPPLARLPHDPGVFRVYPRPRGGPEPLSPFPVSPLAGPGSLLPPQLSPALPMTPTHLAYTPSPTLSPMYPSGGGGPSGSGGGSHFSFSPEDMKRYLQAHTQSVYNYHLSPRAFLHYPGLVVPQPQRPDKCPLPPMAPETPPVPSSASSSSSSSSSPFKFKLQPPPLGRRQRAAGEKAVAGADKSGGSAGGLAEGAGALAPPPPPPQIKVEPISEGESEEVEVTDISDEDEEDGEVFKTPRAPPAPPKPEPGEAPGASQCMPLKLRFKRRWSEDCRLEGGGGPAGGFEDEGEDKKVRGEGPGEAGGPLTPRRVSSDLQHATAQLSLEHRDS
# Procedure, shortened: as §1
# ETV3L = target: T7, ETV3L (Homo sapiens, UniProt Q6ZN32 1-361); settings: protein: recombinant; tags: N-terminal GST; dsDNA, one strand shown
# T7 sequence: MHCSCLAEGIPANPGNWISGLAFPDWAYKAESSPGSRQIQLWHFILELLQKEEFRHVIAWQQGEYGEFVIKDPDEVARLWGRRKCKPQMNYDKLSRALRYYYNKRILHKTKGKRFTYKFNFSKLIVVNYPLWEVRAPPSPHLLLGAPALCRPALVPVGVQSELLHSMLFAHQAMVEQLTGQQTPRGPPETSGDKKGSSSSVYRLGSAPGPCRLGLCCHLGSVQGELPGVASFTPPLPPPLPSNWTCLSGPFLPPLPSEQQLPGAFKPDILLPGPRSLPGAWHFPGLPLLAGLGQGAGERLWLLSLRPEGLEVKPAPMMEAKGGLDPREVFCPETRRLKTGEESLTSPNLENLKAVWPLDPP
# Procedure, shortened: as §1
# ETS2 = target: T8, ETS2 (Homo sapiens, UniProt P15036 1-469); settings: protein: recombinant; tags: N-terminal GST; dsDNA, one strand shown
# T8 sequence: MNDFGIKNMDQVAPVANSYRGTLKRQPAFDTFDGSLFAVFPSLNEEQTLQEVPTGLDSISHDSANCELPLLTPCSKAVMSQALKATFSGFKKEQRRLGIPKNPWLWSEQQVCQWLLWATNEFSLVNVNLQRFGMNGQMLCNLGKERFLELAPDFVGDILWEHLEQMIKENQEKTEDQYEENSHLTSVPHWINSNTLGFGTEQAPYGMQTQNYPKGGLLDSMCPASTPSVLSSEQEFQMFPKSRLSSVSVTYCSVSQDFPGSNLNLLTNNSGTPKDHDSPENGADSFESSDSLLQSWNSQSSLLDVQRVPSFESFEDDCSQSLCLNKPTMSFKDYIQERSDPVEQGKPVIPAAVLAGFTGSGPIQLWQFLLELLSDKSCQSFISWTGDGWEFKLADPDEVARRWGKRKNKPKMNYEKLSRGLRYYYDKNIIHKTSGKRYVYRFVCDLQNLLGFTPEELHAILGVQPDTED
# Procedure, shortened: as §1
# SPDEF = target: T9, SPDEF (Homo sapiens, UniProt O95238 1-335); settings: protein: recombinant; tags: N-terminal GST; dsDNA, one strand shown
# T9 sequence: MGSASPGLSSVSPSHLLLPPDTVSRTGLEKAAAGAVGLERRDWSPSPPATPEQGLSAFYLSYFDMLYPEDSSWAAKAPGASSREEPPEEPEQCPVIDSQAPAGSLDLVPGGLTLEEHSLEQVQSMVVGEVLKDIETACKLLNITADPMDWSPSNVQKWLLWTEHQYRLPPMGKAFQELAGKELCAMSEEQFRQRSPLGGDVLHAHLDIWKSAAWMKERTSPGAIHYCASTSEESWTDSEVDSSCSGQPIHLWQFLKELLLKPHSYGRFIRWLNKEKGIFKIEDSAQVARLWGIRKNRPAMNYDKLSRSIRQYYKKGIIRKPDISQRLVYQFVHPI
# Procedure, shortened: as §1
# ETV7 = target: T10, ETV7 (Homo sapiens, UniProt Q9Y603 1-341); settings: protein: recombinant; tags: N-terminal GST; dsDNA, one strand shown
# T10 sequence: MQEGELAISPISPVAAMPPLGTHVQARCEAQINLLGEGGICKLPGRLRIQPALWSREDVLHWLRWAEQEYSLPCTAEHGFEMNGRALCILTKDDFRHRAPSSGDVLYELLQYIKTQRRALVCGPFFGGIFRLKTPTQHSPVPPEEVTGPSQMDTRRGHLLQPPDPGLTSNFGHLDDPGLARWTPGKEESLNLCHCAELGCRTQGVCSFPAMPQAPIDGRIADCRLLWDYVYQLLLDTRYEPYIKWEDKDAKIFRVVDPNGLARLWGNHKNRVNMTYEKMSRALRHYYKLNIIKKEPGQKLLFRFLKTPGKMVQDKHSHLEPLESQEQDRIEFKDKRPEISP
# Procedure, shortened: as §1
# ELF5 = target: T11, ELF5 (Homo sapiens, UniProt Q9UKW6-2 1-255); settings: protein: recombinant; tags: N-terminal GST; dsDNA, one strand shown
# T11 sequence: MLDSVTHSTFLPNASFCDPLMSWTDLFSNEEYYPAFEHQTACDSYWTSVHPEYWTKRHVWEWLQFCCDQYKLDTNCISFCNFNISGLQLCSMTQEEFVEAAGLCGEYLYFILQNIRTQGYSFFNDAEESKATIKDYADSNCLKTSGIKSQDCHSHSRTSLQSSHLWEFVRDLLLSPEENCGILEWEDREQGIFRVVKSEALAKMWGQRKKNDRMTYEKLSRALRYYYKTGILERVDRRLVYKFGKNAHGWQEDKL
# Procedure, shortened: as §1
# ETV3 = target: T12, ETV3 (Homo sapiens, UniProt P41162-2 1-143); settings: protein: recombinant; tags: N-terminal GST; dsDNA, one strand shown
# T12 sequence: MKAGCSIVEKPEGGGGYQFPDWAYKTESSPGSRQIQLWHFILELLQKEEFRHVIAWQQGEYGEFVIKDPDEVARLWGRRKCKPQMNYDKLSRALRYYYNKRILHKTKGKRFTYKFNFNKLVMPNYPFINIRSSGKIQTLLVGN
# Procedure, shortened: as §1
# ETV6 = ETV6 (Homo sapiens, UniProt P41212 1-452); settings: protein: recombinant; tags: N-terminal GST; dsDNA, one strand shown
# Procedure, shortened: as §1
# CRX, sequence (O43186 whole entry): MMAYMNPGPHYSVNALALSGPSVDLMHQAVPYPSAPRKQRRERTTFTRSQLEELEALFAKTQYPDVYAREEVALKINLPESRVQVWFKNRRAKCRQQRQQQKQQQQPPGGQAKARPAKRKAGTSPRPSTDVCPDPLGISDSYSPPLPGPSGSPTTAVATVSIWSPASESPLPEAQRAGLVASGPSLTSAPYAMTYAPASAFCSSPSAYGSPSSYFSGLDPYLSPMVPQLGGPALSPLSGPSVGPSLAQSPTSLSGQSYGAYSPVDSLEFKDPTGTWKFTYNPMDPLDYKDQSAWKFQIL
# ETV6, sequence (P41212 whole entry): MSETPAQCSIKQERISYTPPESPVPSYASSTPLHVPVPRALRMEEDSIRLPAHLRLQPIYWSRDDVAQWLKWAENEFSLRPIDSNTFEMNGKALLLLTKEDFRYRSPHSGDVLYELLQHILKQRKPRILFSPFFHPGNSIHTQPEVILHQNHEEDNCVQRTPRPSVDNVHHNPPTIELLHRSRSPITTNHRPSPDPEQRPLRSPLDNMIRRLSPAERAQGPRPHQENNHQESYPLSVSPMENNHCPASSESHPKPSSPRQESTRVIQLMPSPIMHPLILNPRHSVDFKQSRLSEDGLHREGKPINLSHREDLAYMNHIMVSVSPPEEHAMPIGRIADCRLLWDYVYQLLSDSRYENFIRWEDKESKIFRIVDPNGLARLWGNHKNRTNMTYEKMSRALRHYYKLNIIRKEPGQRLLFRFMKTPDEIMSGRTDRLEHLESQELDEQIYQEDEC
# ELF4, sequence (Q99607 whole entry): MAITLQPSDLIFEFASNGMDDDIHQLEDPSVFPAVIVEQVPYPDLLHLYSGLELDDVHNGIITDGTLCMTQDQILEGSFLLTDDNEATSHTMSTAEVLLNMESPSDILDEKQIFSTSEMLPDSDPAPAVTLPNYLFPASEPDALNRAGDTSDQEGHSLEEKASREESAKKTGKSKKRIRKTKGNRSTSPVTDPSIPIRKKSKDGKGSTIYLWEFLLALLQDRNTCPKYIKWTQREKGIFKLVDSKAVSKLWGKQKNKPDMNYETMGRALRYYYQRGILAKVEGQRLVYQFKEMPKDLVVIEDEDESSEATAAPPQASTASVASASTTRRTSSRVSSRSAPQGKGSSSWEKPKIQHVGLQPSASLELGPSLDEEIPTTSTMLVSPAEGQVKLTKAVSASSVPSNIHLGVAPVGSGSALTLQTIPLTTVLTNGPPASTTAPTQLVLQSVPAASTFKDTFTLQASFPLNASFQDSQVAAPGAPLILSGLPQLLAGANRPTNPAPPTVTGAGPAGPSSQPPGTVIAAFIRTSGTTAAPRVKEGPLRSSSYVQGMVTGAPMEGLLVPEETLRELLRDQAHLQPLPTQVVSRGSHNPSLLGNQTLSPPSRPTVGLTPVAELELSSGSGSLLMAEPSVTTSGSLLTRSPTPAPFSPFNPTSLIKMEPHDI
# ETV1, sequence (P50549 whole entry): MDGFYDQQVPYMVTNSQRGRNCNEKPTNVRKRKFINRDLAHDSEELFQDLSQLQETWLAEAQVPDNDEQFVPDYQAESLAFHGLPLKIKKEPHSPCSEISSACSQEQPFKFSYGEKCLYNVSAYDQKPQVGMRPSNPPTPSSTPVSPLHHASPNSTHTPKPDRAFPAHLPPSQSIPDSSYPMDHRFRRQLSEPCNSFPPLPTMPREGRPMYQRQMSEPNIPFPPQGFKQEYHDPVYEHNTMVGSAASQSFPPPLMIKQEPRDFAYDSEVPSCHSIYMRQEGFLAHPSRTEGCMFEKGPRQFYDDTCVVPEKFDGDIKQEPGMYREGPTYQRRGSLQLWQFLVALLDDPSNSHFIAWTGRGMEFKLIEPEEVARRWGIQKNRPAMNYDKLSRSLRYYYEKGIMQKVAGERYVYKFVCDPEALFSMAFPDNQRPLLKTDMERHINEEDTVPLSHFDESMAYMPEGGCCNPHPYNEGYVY
# ETV5, sequence (P41161 whole entry): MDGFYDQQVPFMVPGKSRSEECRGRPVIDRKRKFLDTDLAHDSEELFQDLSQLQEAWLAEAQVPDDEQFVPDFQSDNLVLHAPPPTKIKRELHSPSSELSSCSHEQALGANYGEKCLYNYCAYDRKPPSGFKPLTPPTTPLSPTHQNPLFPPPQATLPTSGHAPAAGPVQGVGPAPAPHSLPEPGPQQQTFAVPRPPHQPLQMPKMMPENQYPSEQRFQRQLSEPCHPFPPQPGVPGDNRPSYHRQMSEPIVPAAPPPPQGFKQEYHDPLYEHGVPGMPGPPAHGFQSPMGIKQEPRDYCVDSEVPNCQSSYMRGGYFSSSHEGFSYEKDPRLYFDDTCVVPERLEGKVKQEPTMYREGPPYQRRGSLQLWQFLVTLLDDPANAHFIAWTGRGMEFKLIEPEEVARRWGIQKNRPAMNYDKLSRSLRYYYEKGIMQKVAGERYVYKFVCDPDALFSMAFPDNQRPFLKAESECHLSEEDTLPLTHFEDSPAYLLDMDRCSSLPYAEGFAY
# HSF1, sequence (Q00613 whole entry): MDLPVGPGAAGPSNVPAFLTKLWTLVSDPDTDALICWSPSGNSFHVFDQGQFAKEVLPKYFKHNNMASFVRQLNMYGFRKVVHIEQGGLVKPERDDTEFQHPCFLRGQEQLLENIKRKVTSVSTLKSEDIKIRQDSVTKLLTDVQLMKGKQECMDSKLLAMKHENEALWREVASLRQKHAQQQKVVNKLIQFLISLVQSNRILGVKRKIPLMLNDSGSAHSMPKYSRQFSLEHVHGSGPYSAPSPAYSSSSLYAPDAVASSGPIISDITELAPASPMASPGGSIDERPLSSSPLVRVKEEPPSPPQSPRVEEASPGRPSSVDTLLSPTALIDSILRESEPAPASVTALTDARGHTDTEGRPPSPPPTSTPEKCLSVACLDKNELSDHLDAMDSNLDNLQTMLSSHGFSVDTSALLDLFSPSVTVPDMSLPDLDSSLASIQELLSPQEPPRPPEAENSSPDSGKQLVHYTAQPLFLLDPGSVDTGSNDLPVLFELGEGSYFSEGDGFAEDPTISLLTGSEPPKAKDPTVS
sequence,measurement,setting,value
TAACTG,binding signal,FEV,"1.28 fold enrichment (6-mer frequency, TF over GST control)"
same,binding signal,ETV5,"1.22 fold enrichment (6-mer frequency, TF over GST control)"
same,binding signal,HSF1,"1.25 fold enrichment (6-mer frequency, TF over GST control)"
same,binding signal,SPIC,"1.42 fold enrichment (6-mer frequency, TF over GST control)"
same,binding signal,ELF4,"1.19 fold enrichment (6-mer frequency, TF over GST control)"
same,binding signal,ELK4,"1.23 fold enrichment (6-mer frequency, TF over GST control)"
same,binding signal,ETV2,"1.31 fold enrichment (6-mer frequency, TF over GST control)"
same,binding signal,ELF3,"1.47 fold enrichment (6-mer frequency, TF over GST control)"
same,binding signal,CRX,"1.5 fold enrichment (6-mer frequency, TF over GST control)"
same,binding signal,ETV1,"1.09 fold enrichment (6-mer frequency, TF over GST control)"
same,binding signal,ERF,"1.11 fold enrichment (6-mer frequency, TF over GST control)"
same,binding signal,ETV3L,"1.23 fold enrichment (6-mer frequency, TF over GST control)"
same,binding signal,ETS2,"1.31 fold enrichment (6-mer frequency, TF over GST control)"
same,binding signal,SPDEF,"1.2 fold enrichment (6-mer frequency, TF over GST control)"
same,binding signal,ETV7,"1.28 fold enrichment (6-mer frequency, TF over GST control)"
same,binding signal,ELF5,"1.16 fold enrichment (6-mer frequency, TF over GST control)"
same,binding signal,ETV3,"1.25 fold enrichment (6-mer frequency, TF over GST control)"
same,binding signal,ETV6,"1.26 fold enrichment (6-mer frequency, TF over GST control)"

# Source: PMC7862700, “An all-to-all approach to the identification of sequence-specific readers for epigenetic DNA modifications on cytosine”
